Test results published in PubChem BioAssay (NCATS).
Values joined by “and” are separate entries in the source; they are usually repeats but may differ in a detail not shown here. Identical values can stand only once. Inconclusive results are not listed. Active and inactive are the calls of the source. Unless noted, the call rests on the fitted dose curve; in most records, active means well fitted curve in the direction sought with a large enough effect; inconclusive means small, poorly fitted or top-dose-only effect, or another doubt; inactive means no such curve, though single readings can be large; an effect the other way counts as inactive or inconclusive.

What was measured:
[1] = Cell Viability - BJ (AID 421; calls by dose curve;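 further: potency means the concentration at half of the fitted maximal effect; cells exposed to compound for 40 hours at 37 °C before readout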); conditions: BJ fibroblast viability, qHTS
How it was run: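 Normal human BJ foreskin fibroblasts, 1500/well in complete medium, treated 40 hr at 37 °C. Cellular ATP by CellTiter-Glo luminescence; normalized to DMSO and 100 uM tamoxifen, AC50 from Hill fit.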

[2] = Cell Viability - Jurkat (AID 426;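 active means dose-dependent loss of cell ATP signal giving a full or clear fitted curve, ranked by lower potency value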; further: potency means the concentration at half of the fitted maximal effect); conditions: qHTS
How it was run: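 Jurkat (Clone E6-1) cells, 5000/well in complete medium, exposed to compounds for 40 hr at 37C; intracellular ATP measured by CellTiter-Glo luminescence after 20 min at room temperature. AC50 from Hill fits.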

[3] = Cell Viability - HepG2 (AID 433; calls by dose curve;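 further: potency means the concentration at half of the fitted maximal effect; potency for ATP loss meaning cytotoxicity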); conditions: qHTS
How it was run: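 HepG2 cells, 1500 per well, treated 40 hr at 37 °C in complete medium; viability from intracellular ATP by CellTiter-Glo luminescence. Normalized to DMSO and 100 uM tamoxifen; AC50 from Hill fit of qHTS concentration-response.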

[4] = Cell Viability - MRC5 (AID 434; calls by dose curve;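 further: potency means the concentration at half of the fitted maximal effect; potency reflects cytotoxicity seen as loss of intracellular ATP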); conditions: MRC5 lung fibroblast viability, qHTS
How it was run: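 qHTS cytotoxicity in human lung fibroblast MRC5 cells; 40 hr treatment, 37 °C; cellular ATP by luciferase luminescence; DMSO = 0%, 100 uM tamoxifen = 100% inhibition; Hill-fit AC50.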

[5] = Cell Viability - SK-N-SH (AID 435; calls by dose curve;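 further: potency means the concentration at half of the fitted maximal effect; compound exposure lasted 40 h at 37 °C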); conditions: SK-N-SH neuroblastoma cell viability qHTS
How it was run: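 SK-N-SH neuroblastoma cells (1500/well) treated 40 h at 37 °C in complete medium; viability read as cellular ATP by CellTiter-Glo luminescence. Normalized to DMSO and 100 uM tamoxifen; AC50 from Hill fits of qHTS concentration-response.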

[6] = target: Mitogen-activated protein kinase 10 (Mus musculus) (UniProt Q61831); experiment: JNK3 AlphaScreen Assay (AID 530; active means well fitted curve in either direction with a large enough effect, not every such curve was filed as active;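 further: kinase came from lysate of stimulated human HepG2 cells; signal reports phosphorylation of biotinylated GST-cJun 1-79 at Ser73 with 10 µM ATP; on the % scale 0 is the no-effect control and ±100 the full control effect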); conditions: JNK3 lysate, c-Jun phosphorylation; series mostly up to 57.1 µM
How it was run: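 Compound titrations were preincubated 15 minutes at room temperature with substrate, antibody and pre-activated JNK3-containing HepG2 lysate. Reactions were started with 10 uM ATP and stopped with EDTA-containing bead buffer for AlphaScreen detection.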

[7] = Cell Viability - N2a (AID 540); conditions: N2a mouse neuroblastoma cell viability; at 92.2 µM (top of the series);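 further: plate controls were DMSO alone for no effect and tamoxifen control for full effect; nearly all actives have a fitted effect of over 45% in size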
How it was run: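 Mouse neuroblastoma N2a cells, 1500/well, exposed to compounds 40 h at 37 °C in complete medium. Viability measured as cellular ATP by CellTiter-Glo luminescence; AC50 from Hill fits of concentration-response.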

[8] = Cell Viability - NIH 3T3 (AID 541); conditions: NIH 3T3 cell viability, qHTS; series mostly up to 92.2 µM;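 further: plate controls were DMSO alone for no effect and tamoxifen positive control for full effect; nearly all actives have a fitted effect of over 25% in size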
How it was run: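 Mouse NIH 3T3 fibroblasts, 1000 cells/well, rested 5 hr at 37 °C, then exposed to compound for 40 hr at 37 °C in complete medium. Viability read as intracellular ATP by CellTiter-Glo luminescence; AC50 from Hill-equation fits of concentration-response data.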

[9] = Cell Viability - HUV-EC-C (AID 542); conditions: HUV-EC-C endothelial cell viability, qHTS; series mostly up to 92.2 µM; further: on the % scale 0 is the no-effect control and ±100 the full control effect; nearly all actives have a fitted effect of over 35% in size
How it was run: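 HUV-EC-C human vascular endothelial cells, 1000/well, exposed to compound for 40 hr at 37 °C in complete medium. Intracellular ATP was read by CellTiter-Glo luminescence. AC50 came from Hill-equation fits of concentration-response data.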

[10] = Cell Viability - H-4-II-E (AID 543); conditions: H-4-II-E rat hepatoma viability; series mostly up to 92.2 µM; further: on the % scale 0 is the no-effect control and ±100 the full control effect; nearly all actives have a fitted effect of over 35% in size
How it was run: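 Rat hepatoma H-4-II-E cells, 1500 per well, treated 40 h at 37 °C in complete medium. Cellular ATP read by CellTiter-Glo luminescence; AC50 from Hill fits of concentration-response.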

[11] = Cell Viability - SH-SY5Y (AID 544); conditions: SH-SY5Y neuroblastoma cell viability; at 92.2 µM (top of the series);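 further: 0% = DMSO alone and -100% = 100 µM tamoxifen; nearly all actives have a fitted effect of over 55% in size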
How it was run: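 SH-SY5Y human neuroblastoma cells (1500/well) incubated 5 h, then compound-treated 40 h at 37 °C in complete medium. Viability read as intracellular ATP by CellTiter-Glo luminescence after 20 min; AC50 from Hill-equation fits of qHTS concentration-response.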

[12] = Cell Viability - Renal Proximal Tubule (AID 545); conditions: renal proximal tubule cells viability, primary cells of rat origin; series mostly up to 91.7 µM;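 further: 0% = DMSO only and -100% = 100 µM tamoxifen; nearly all actives have a fitted effect of over 40% in size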
How it was run: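 Rat renal proximal tubule primary cells, 1000/well, exposed to compounds for 40 hr at 37 °C in complete medium; cellular ATP read by CellTiter-Glo luminescence. AC50 from concentration-response fitted with standard Hill equation.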

[13] = Cell Viability - Mesenchymal (AID 546); conditions: mesenchymal cells viability, qHTS; at 91.7 µM (top of the series);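 further: cells exposed to compound for 40 hours before reading; 0% = DMSO only and -100% = 100 µM tamoxifen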
How it was run: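 AC50 values reflect the drop in intracellular ATP in a human kidney mesenchymal line derived from normal glomeruli. Treatment lasts 40 hr at 37 °C in complete medium, and the signal comes from CellTiter-Glo luminescence.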

[14] = target: Glucocorticoid receptor (Homo sapiens) (UniProt P04150); experiment: GR-GFP Redistribution (AID 450;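 active means compounds whose dose series gives a full or clear partial fitted curve of increased nuclear translocation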; further: potency means the concentration at half of the fitted maximal effect); conditions: U2OS GR-GFP nuclear translocation, laser cytometry, 2 h
Chain of Glucocorticoid receptor (Homo sapiens) (P04150 whole entry, looked up, the tested form may be a part): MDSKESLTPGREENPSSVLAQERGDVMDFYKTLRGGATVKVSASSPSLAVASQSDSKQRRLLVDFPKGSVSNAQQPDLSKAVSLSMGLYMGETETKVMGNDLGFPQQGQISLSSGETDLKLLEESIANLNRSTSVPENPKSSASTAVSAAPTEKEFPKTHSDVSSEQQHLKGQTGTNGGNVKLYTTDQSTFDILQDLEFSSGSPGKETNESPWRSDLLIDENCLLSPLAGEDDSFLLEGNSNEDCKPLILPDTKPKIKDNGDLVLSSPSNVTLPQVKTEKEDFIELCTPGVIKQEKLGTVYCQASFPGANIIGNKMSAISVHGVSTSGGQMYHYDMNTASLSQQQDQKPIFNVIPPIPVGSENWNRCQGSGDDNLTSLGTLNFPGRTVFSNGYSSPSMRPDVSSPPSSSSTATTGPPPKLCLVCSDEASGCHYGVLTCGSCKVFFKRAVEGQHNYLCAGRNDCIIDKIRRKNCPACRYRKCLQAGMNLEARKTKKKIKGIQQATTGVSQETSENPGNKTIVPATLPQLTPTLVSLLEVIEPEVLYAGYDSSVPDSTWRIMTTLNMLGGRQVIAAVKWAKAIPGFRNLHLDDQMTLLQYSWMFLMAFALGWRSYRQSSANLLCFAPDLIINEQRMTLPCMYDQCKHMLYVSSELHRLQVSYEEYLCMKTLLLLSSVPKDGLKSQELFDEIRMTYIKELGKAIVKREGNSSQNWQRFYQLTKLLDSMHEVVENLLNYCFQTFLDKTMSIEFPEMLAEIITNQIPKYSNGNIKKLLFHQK

[15] = AP1 Signaling Pathway (AID 357; active means well fitted curve in either direction with a large enough effect, not every such curve was filed as active;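 further: ME-180 reporter cells stimulated with EGF at its EC50 level; on the % scale 0 is the no-effect control and ±100 the full control effect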); conditions: ME-180 (cervical carcinoma) AP-1-bla reporter, EGF-induced, beta-lactamase ratio, 5 h; series mostly up to 17.2 µM
How it was run: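 Read-out was the 460nm/530nm emission ratio (excitation 405nm) after CCF4 loading for 2.5 hours at room temperature. Cells carried an AP-1-driven beta-lactamase reporter, were stimulated with EC50 EGF plus compound for 5 hours, and AC50 values came from titrations.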

[16] = target: Glucocorticoid receptor (Homo sapiens) (UniProt P04150); experiment: GR-EFC Redistribution (AID 451; calls by dose curve; further: potency means the concentration at half of the fitted maximal effect); conditions: CHO-K1 GR-EFC translocation, beta-gal luminescence, 2 h
How it was run: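 Translocation of GR-ED fusion to nuclear EA restores b-gal, read by luminescence after 1 h room-temperature detection. Engineered CHO-K1 biosensor cells, 1,000/well, exposed 2 h at 37 C to titrations up to 46 uM final.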

[17] = target: Cytochrome P450 1A2 (Homo sapiens) (UniProt P05177); experiment: p450-cyp1a2 (AID 410; calls by dose curve;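 further: -100% = full effect of reference inhibitor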); conditions: recombinant CYP1A2, luciferin-ME demethylation, luminescence; series mostly up to 57 µM
Chain of Cytochrome P450 1A2 (Homo sapiens) (P05177 whole entry, looked up): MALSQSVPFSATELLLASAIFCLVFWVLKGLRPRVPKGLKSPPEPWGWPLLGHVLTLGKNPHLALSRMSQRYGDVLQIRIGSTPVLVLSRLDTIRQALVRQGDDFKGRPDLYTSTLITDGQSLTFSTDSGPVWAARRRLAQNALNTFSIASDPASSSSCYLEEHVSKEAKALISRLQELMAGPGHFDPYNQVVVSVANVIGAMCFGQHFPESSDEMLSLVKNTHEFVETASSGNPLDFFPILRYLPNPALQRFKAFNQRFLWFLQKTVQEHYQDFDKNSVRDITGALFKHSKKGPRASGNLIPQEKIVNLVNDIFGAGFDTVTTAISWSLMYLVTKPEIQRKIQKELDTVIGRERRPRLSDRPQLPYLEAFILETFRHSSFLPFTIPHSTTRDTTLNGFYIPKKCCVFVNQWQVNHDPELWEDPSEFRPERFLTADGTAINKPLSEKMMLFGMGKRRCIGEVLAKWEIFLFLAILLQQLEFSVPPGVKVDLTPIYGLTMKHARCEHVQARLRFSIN
How it was run: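 20nM CYP1A2 with 100uM Luciferin-ME (at Km) in 100mM KPO4; compound preincubated 10 min, NADPH regeneration added, 60 min at room temperature. Luciferin quantified by luminescence after detection reagent; normalized to 57 uM furafylline.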

[18] = target: 3',5'-cyclic-AMP phosphodiesterase 4B (Homo sapiens) (UniProt Q07343); experiment: qHTS Assay for Inhibitors of PDE-IV (AID 607; active means well fitted activation curve with a large enough effect in the main read-out, with a control signal flat, not every such curve was filed as active; further: % of control where 0% means no effect); conditions: HEK293 ACTOne CNG channel cells, membrane potential fluorescence; series mostly up to 22.9 µM
Chain of 3',5'-cyclic-AMP phosphodiesterase 4B (Homo sapiens) (Q07343 whole entry, looked up): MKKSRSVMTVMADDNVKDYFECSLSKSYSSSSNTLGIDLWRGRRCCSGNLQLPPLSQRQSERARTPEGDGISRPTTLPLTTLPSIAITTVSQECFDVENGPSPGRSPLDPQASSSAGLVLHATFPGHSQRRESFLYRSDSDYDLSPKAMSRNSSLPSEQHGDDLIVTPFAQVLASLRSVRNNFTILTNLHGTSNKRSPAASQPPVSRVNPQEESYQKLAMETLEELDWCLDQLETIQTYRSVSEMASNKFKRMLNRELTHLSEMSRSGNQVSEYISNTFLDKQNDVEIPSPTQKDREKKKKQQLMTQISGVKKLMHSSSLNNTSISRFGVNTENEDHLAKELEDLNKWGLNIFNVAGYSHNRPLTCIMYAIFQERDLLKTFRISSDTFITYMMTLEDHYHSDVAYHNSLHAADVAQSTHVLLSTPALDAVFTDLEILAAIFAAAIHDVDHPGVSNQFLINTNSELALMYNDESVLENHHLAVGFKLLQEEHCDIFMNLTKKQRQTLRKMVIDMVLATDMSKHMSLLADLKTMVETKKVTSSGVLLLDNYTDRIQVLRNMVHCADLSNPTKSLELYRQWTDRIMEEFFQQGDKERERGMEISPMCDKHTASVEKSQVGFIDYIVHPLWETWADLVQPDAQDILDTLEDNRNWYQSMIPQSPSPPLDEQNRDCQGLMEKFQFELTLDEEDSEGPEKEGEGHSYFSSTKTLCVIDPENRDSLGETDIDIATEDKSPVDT
How it was run: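 HEK293 ACTOne cells with CNG channel (1000/well), endogenous PDE4; membrane potential dye, compounds up to 22.9 uM final. Fluorescence Ex 535/Em 590; RO 20-1724 (100 uM final) as reference.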

CCOC(C)=O
inactive: Potency [1] > 92 µM | Potency [2] > 92 µM | Potency [3] > 92 µM | Potency [4] > 92 µM | Potency [5] > 92 µM | outcome [6] | activity change, negative = cytotoxicity [7] 9.44% | outcome [8] | Potency [9] | Potency [10] | viability change, negative = cytotoxic [11] -3.69% | outcome [12] | activity change, negative = cytotoxicity [13] 10.1%

CCCCC/C=C\C/C=C\CCCCCCCC(=O)O
inactive: Potency [1] > 92 µM | Potency [2] > 92 µM | Potency [3] > 92 µM | Potency [4] > 92 µM | Potency [5] > 92 µM | activity change, negative = cytotoxicity [7] -28.9% | outcome [8] | Potency [9] | Potency [10] | viability change, negative = cytotoxic [11] 0.00595% | outcome [12] | activity change, negative = cytotoxicity [13] 8.92%

CC(C)=O
inactive: Potency [1] > 92 µM | Potency [2] > 92 µM | Potency [3] > 92 µM | Potency [4] > 92 µM | Potency [5] > 92 µM | outcome [6] | activity change, negative = cytotoxicity [7] -2.26% | outcome [8] | Potency [9] | Potency [10] | viability change, negative = cytotoxic [11] -5.22% | outcome [12] | activity change, negative = cytotoxicity [13] -1.45%

CC(Cc1ccc(O)c(O)c1)C(C)Cc1ccc(O)c(O)c1 (configuration not stated)
inactive: Potency [14] > 20.6 µM

CCN(CC)Cc1cc(Nc2ccnc3cc(Cl)ccc23)ccc1O
inactive: outcome [15] | Potency [14] > 20.6 µM | Potency [16] > 20.6 µM | outcome [6]

CCCCCCCC/C=C\CCCCCCCC(=O)O
inactive: Potency [1] > 92 µM | Potency [2] > 92 µM | Potency [3] > 92 µM | Potency [4] > 92 µM | Potency [5] > 92 µM | outcome [6] | activity change, negative = cytotoxicity [7] -2.98% | outcome [8] | Potency [9] | Potency [10] | viability change, negative = cytotoxic [11] 3.98% | outcome [12] | activity change, negative = cytotoxicity [13] 16.2%

O=S(=O)(O)O
inactive: Potency [1] > 92 µM | Potency [2] > 92 µM | Potency [3] > 92 µM | Potency [4] > 92 µM | Potency [5] > 92 µM | outcome [6] | activity change, negative = cytotoxicity [7] -3.09% and 7.28% | outcome [8] | Potency [9] | Potency [10] | viability change, negative = cytotoxic [11] 2.52% and 9.94% | outcome [12] | activity change, negative = cytotoxicity [13] -5.83% and 4.47%

IC(I)I
inactive: Potency [1] > 92 µM | Potency [2] > 92 µM | Potency [3] > 92 µM | Potency [4] > 92 µM | Potency [5] > 92 µM | outcome [6] | activity change, negative = cytotoxicity [7] -10.4% | outcome [8] | Potency [9] | Potency [10] | viability change, negative = cytotoxic [11] -2.58% | outcome [12] | activity change, negative = cytotoxicity [13] 5.44%

O=C(O)CC/C=C\CC[C@H]1[C@@H](N2CCCCC2)[C@@H](O)C[C@@H]1OCc1ccc(-c2ccccc2)cc1
inactive: Potency [17] | Potency [14] > 46 µM | Potency [16] > 46 µM | outcome [6] | outcome [18]
